Only some compounds are listed: those with a hit (about 2.5% of all), similar ones and a draw of the others.
GC-B act: human GC-B receptor activators, primary screen, HEK293 GC-B cells, cGMP TR-FRET, EC30 CNP. 370,000 tested, 0.11% active. activation, % at 10 µM. Atrial natriuretic peptide receptor 2 (Homo sapiens), P20594. 0% at EC30 CNP, 100% saturating CNP;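 active = activation at 10 µM reaching about 35% in either raw or pattern-adjusted values, limit read from the data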
aDG glyco act: activators of alpha-DG glycosylation, primary screen, uHTS, Pro5-aDG cells, AlphaScreen | alpha-DG glycosylation AlphaScreen (IIH6); 0% Pro5, 100% B10-LARGE cell signal | activation, % at 10 µM | 360,000 tested, 0.22% active | AID 624168, 2012;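 active = activation of at least 8% versus controls, or a plate z-score of at least 8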;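 also: Pro5 are CHO cells carrying HIG-tagged alpha-DG that lacks glycosylation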
HSF-1 act: HSF-1 activators, primary screen, NIH3T3-HGL cells, MG132 stress, luminescence, single point | NIH3T3-HGL HSF-1 luciferase reporter, 8 h; 100% = twice DMSO control signal | activation, % at 9 µM | 300,000 tested, 1.7% active;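 active = mean replicate activation of at least 50% with a set share of replicates each reaching 50%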;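 also: 0% = median of the neutral control wells and 100% = twice that signal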
DYRK1A inh: rat Dyrk1A kinase inhibitors, primary screen, biochemical, single point, plate reader; inhibition, % at 12.5 µM; 310,000 tested, 0.43% active; AID 504441, 2011; ADP-Glo luminescence, NFATc1 peptide; Dual specificity tyrosine-phosphorylation-regulated kinase 1A (Rattus norvegicus), Q63470; in the data active = inhibition above about 50%;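 also: plate controls were vehicle with enzyme for no effect and no enzyme for full effect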
GC-A act: GC-A stimulated cGMP production enhancers – HEK293 GC-A cells, cGMP TR-FRET, EC30 ANP, primary screen | Atrial natriuretic peptide receptor 1 (Homo sapiens), P16066 | 0% at EC30 ANP, 100% saturating ANP | activation, % at 10 µM | 370,000 tested, 0.14% active; in the data active = activation above about 40%
HSF1 inhib: HSF1 inhibitors in luciferase reporter cells, primary screen, cell-based, NIH3T3, luminescence. activity change, negative = inhibition, % at 7.5 µM (by protocol). 300,000 tested, 0.77% active. NIH3T3-HGL HSE-luciferase, MG132-induced, luminescence 8 h; stronger effect = lower value;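 active = more than half of replicate wells show activity change below -50%, luminescence cut by over half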;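 also: luciferase reports HSF-1 transcriptional activity via heat shock element; 0% = median of DMSO wells and -100% = zero luminescence signal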
Numbers without * were called inactive; nt = not tested or not shown.

SMILES	GC-B act	aDG glyco act	HSF-1 act	DYRK1A inh	GC-A act	HSF1 inhib
CC(O)CN(CC(C)O)c1ccc2c(c1)Cc1cc([N+](=O)[O-])ccc1-2 (stereo unspecified)	27.4	0.1	nt	-3.3	45.2*	nt
Cc1ccc(OCC(=O)N/N=C\c2ccc(-c3cccc(C(=O)O)c3)o2)c(C)c1	-10.2	-0.1	-9.0	30.6	-2.1	-15.4
CCC(C)NC(=O)c1cc2cc3ccc(OC)cc3nc2o1 (stereo unspecified)	-8.9	0.1	62.5*	4.3	3.3	26.5
COC(=O)c1sccc1NC(=O)Nc1ccc(Cl)c(Cl)c1	-5.5	0.3	66.1*	1.6	-1.8	46.8
CNS(=O)(=O)c1cccc(C(=O)OCc2csc(-c3ccccc3)n2)c1	0.5	0.5	67.5*	2.3	3.0	33.9
Cc1c(NC(=O)Nc2ccc([N+](=O)[O-])cc2)c(=O)n(-c2ccccc2)n1C	5.0	0.2	57.9*	4.4	-2.5	20.4
COc1cccc(C(=O)CC(=O)C(=O)Nc2cc(OC)c(OC)c(OC)c2)c1	nt	nt	-62.3	nt	nt	-57.5*
Cc1ccc(C(=O)N2c3ccccc3CC2C)o1 (stereo unspecified)	-3.0	-0.1	54.4*	-3.9	-2.9	31.9
CN(C(=O)c1ccc(NC(=O)Cc2cccc(NC(=O)C3CCN(C(=O)C4CCC4)CC3)c2)cc1)C1CC1	1.2	-0.1	nt	4.8	1.4	nt
CC1CCN(CCCNC(=O)c2ccc3c(=O)n(Cc4ccc(Cl)cc4)c(=S)[nH]c3c2)CC1	5.1	0.4	78.9*	1.2	-0.1	25.3
CSc1ccccc1C(=O)Nc1cc(C)ccc1C	-1.7	0.1	58.0*	0.5	1.1	21.1
COc1ccc2[nH]c(=O)c(NC(N)=S)nc2c1	-5.4	0.0	-3.7	1.6	-1.1	-4.9
COC(=O)c1ccccc1Sc1ncnc2onc(C)c12	-0.8	0.8	86.4*	-3.0	2.3	72.3
O=C(CC(=O)c1ccccc1O)c1ccc(F)cc1	-1.0	0.2	75.2*	-4.0	-0.1	37.5
COc1c(/C=C2\SC(=Nc3ccccc3Cl)NC2=O)cccc1[N+](=O)[O-]	-2.2	0.0	18.8	52.6*	-2.8	4.1
Cc1nc2ccccc2nc(=O)c1NNc1ccccc1	-4.7	-0.2	65.1*	0.6	-4.9	18.7
Cc1ccccc1OCCN1C(=O)c2ccccc2C1=O	-6.7	0.6	20.4	nt	-4.8	16.9
COc1ccc(N2CCN(CCCNC(=O)CCCn3c(=O)[nH]c4ccsc4c3=O)CC2)cc1	-1.9	-0.1	-4.9	-2.5	-1.6	-6.1
COc1ccc2c(c1OC)C(=O)OC2Nc1nc(-c2ccc([N+](=O)[O-])cc2)cs1 (stereo unspecified)	-1.4	-0.1	9.5	-7.2	1.4	14.8
Cc1ccc(C)c(N2CCN(CCN3CCCCC3)CC2)c1	2.1	0.2	-63.3	-2.2	-5.0	-56.9*
CC1CC(OCC(O)CN2CCOCC2)CC(C)(C)C1 (stereo unspecified)	-1.3	0.5	-6.1	3.7	3.7	-1.5
O=C(CNS(=O)(=O)c1ccccc1F)Nc1ccc(N2CCOCC2)cc1	0.6	-0.2	-91.0	4.3	2.7	-88.5*
NS(=O)(=O)c1ccc(NS(=O)(=O)c2ccc(Br)cc2)cc1	3.2	-0.1	-2.7	2.2	2.8	-12.0
CCOc1ccc(-n2c(N)c(C(=O)NCc3cccnc3)sc2=S)cc1	-4.9	0.0	12.7	11.8	-2.4	11.3
CSc1ccc(NC(=O)N2CCN(c3nc4ccccc4s3)CC2)cc1	7.2	0.3	-18.3	2.3	0.8	-5.9
COC(=O)c1cc(C(=O)OCC(=O)NNC(=O)c2cccs2)cc([N+](=O)[O-])c1	3.6	0.1	12.8	4.0	-2.2	-2.4

Compound activity deposited in PubChem by several laboratories.
